# Legend:
# Assay in all cases: DAPPL (digital affinity profiling via proximity ligation, sequencing); 10 mM Tris-HCl pH 7.5, 50 mM NaCl, 1 mM DTT, 4% glycerol, room temperature, 30 min; GST-TFs on glutathione beads, 16-mer random dsDNA library, 0.1% formaldehyde crosslink after washing; high values mean tight binding
# [1] = target: T1, FLI1 (Homo sapiens, UniProt Q01543 1-452); settings: protein: recombinant; tags: N-terminal GST; dsDNA, one strand shown
# T1 sequence: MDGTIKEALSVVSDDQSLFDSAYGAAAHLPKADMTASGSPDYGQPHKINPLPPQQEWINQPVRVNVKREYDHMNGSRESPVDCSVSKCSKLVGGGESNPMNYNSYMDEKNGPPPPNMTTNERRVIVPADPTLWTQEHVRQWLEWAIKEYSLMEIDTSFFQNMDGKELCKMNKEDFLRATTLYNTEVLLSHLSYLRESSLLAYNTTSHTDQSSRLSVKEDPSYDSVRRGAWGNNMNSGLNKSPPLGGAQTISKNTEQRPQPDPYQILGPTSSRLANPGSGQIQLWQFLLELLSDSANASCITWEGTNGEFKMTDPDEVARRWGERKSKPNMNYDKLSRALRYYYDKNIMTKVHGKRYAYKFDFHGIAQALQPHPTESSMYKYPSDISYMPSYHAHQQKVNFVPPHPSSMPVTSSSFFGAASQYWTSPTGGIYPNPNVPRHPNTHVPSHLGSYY
# Procedure, shortened: (§1)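 Binding signal is defined as a hexamer's read frequency for one factor over its frequency for the tag-only sample. To obtain reads, GST-fused human transcription factors were expressed in yeast, captured on glutathione beads, barcoded with DNA and pooled with that sample. Pools met 200 nmole of a 16-mer random double-stranded DNA library in Tris/NaCl/DTT/glycerol buffer for 30 min at room temperature before washing, 0.1% formaldehyde crosslinking, proximity ligation (BsaI/T4 ligase, 1 h, 37 °C), PCR and Illumina NextSeq500 sequencing.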
# [2] = target: T2, ELK1 (Homo sapiens, UniProt P19419 1-428); settings: protein: recombinant; tags: N-terminal GST; dsDNA, one strand shown
# T2 sequence: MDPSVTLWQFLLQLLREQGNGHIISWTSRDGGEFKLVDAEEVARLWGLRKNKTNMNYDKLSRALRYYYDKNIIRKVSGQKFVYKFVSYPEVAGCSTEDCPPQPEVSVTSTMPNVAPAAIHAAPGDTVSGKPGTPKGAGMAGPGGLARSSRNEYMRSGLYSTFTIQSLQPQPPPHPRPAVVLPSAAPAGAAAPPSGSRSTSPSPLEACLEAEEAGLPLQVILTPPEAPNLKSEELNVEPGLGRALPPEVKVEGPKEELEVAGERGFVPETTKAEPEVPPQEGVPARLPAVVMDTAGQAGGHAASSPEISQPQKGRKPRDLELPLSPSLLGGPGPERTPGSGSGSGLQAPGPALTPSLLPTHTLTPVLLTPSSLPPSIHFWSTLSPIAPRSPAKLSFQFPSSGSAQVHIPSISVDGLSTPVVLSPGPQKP
# Procedure, shortened: as §1
# [3] = target: T3, GABPA (Homo sapiens, UniProt Q06546 1-454); settings: protein: recombinant; tags: N-terminal GST; dsDNA, one strand shown
# T3 sequence: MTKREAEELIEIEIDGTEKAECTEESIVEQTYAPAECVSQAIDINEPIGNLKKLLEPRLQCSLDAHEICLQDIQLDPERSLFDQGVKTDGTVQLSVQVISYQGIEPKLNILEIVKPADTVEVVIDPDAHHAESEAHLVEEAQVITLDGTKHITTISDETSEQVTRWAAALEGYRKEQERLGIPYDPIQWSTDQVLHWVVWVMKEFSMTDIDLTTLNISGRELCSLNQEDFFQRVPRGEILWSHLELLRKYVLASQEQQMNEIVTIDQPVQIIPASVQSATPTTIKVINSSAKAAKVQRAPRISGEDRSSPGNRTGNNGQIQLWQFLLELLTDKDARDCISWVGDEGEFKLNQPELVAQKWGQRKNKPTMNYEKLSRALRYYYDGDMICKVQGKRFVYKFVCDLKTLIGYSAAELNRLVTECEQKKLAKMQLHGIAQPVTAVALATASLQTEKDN
# Procedure, shortened: as §1
# [4] = target: T4, ERG (Homo sapiens, UniProt P11308 1-479); settings: protein: recombinant; tags: N-terminal GST; dsDNA, one strand shown
# T4 sequence: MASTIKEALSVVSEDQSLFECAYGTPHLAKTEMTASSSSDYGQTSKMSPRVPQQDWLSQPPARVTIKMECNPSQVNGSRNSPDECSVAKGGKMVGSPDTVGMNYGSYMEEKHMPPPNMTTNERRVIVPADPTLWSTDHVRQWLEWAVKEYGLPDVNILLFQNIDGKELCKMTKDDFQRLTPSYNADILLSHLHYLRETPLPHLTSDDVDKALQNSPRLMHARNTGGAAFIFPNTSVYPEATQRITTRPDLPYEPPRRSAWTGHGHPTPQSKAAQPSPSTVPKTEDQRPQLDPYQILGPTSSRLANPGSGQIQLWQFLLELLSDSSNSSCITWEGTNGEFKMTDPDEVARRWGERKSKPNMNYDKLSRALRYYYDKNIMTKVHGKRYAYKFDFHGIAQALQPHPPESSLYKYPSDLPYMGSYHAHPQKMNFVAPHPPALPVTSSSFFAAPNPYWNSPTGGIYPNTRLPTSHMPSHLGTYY
# Procedure, shortened: as §1
# [5] = target: ELF1 (Homo sapiens, UniProt P32519 1-619); settings: protein: recombinant; tags: N-terminal GST; dsDNA, one strand shown
# ELF1, sequence (P32519 whole entry): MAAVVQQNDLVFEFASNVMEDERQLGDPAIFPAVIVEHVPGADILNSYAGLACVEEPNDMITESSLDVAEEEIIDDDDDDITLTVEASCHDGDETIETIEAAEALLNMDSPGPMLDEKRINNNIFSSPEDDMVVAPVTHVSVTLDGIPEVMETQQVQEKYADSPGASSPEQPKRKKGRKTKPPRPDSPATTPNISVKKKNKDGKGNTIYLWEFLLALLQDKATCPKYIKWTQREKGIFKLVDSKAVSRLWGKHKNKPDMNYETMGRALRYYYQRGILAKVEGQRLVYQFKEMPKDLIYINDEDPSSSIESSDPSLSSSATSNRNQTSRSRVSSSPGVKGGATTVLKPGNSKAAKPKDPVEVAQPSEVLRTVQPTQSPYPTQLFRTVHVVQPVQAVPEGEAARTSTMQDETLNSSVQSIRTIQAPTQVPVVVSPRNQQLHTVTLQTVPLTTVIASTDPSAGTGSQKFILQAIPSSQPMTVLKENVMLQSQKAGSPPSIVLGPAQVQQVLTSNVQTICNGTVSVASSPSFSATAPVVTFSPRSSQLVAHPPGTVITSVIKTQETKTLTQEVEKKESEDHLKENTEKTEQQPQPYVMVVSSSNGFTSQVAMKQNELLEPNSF
# Procedure, shortened: as §1
# [6] = target: T5, EHF (Homo sapiens, UniProt Q9NZC4 1-300); settings: protein: recombinant; tags: N-terminal GST; dsDNA, one strand shown
# T5 sequence: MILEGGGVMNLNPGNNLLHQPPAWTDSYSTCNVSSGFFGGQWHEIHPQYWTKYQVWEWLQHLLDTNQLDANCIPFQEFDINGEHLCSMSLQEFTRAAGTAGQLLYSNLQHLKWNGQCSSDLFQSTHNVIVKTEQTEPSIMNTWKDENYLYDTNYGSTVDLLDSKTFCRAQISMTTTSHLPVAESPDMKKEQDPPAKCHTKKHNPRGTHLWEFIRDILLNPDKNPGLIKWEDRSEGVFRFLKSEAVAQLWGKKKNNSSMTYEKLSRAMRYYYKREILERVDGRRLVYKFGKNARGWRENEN
# Procedure, shortened: as §1
# [7] = target: SPI1 (Homo sapiens, UniProt P17947 1-270); settings: protein: recombinant; tags: N-terminal GST; dsDNA, one strand shown
# Procedure, shortened: as §1
# [8] = target: SPIB (Homo sapiens, UniProt Q01892 1-262); settings: protein: recombinant; tags: N-terminal GST; dsDNA, one strand shown
# SPIB, sequence (Q01892 whole entry): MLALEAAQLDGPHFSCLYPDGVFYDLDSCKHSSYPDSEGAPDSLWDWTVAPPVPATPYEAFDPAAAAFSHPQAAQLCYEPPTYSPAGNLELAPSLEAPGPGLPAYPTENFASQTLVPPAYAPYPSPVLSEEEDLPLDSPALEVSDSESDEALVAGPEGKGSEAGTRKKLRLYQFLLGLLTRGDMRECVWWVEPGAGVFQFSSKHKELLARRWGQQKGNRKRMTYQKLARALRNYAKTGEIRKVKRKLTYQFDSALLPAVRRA
# Procedure, shortened: as §1
# [9] = target: T6, ELK3 (Homo sapiens, UniProt P41970 1-407); settings: protein: recombinant; tags: N-terminal GST; dsDNA, one strand shown
# T6 sequence: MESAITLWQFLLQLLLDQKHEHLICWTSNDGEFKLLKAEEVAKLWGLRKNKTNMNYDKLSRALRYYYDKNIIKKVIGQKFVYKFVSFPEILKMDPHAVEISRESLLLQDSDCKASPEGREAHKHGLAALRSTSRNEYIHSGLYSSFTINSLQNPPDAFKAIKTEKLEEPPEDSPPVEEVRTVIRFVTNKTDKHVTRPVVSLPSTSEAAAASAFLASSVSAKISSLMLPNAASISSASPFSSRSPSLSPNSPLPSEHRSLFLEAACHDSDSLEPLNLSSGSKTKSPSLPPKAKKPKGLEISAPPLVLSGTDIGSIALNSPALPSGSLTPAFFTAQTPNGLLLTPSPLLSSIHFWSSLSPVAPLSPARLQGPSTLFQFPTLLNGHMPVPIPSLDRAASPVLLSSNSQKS
# Procedure, shortened: as §1
# [10] = target: T7, FEV (Homo sapiens, UniProt Q99581 1-238); settings: protein: recombinant; tags: N-terminal GST; dsDNA, one strand shown
# T7 sequence: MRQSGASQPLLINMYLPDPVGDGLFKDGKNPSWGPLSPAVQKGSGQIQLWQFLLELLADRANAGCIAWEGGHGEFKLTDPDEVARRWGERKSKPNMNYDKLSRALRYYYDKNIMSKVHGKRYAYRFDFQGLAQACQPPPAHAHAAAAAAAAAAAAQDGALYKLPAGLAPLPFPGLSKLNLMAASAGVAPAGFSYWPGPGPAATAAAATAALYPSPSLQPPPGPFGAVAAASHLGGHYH
# Procedure, shortened: as §1
# [11] = target: ETV5 (Homo sapiens, UniProt P41161 1-510); settings: protein: recombinant; tags: N-terminal GST; dsDNA, one strand shown
# ETV5, sequence (P41161 whole entry): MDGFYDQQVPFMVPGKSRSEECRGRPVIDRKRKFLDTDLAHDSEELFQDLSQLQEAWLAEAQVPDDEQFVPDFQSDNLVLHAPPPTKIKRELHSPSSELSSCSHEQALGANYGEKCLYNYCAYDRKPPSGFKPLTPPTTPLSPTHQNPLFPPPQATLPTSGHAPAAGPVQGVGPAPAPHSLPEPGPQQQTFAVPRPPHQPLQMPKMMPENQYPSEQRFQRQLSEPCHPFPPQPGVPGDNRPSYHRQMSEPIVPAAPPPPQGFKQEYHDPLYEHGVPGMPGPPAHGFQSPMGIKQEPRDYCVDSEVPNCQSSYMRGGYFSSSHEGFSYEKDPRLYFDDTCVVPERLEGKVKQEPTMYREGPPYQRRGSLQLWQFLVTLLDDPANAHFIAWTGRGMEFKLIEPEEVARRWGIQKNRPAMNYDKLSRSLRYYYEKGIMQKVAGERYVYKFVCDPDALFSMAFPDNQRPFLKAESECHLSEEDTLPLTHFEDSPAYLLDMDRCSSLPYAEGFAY
# Procedure, shortened: as §1
# [12] = target: HSF1 (Homo sapiens, UniProt Q00613 1-529); settings: protein: recombinant; tags: N-terminal GST; chain copies: 3; dsDNA, one strand shown
# HSF1, sequence (Q00613 whole entry): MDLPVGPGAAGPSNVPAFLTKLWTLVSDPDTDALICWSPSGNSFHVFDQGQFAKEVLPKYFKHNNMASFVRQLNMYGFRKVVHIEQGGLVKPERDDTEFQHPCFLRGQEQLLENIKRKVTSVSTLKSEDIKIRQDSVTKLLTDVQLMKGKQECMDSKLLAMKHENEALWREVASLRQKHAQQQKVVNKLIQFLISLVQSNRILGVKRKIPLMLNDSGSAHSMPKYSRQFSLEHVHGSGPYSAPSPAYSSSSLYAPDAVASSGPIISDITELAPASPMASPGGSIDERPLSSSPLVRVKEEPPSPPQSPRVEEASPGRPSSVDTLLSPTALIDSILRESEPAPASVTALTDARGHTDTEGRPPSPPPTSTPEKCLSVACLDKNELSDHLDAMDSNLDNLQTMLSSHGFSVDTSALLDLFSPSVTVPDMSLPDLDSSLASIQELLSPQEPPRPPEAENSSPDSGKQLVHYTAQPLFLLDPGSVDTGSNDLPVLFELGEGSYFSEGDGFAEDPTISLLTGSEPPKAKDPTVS
# Procedure, shortened: as §1
# [13] = target: T8, SPIC (Homo sapiens, UniProt Q8N5J4 1-248); settings: protein: recombinant; tags: N-terminal GST; dsDNA, one strand shown
# T8 sequence: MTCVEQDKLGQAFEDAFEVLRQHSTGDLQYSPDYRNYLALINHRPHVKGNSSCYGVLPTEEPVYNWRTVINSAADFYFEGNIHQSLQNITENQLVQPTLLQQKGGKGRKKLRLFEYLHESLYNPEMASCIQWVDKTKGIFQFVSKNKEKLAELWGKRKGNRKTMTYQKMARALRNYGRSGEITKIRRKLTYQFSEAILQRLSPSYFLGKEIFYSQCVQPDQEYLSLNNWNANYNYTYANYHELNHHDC
# Procedure, shortened: as §1
# [14] = target: ELF4 (Homo sapiens, UniProt Q99607 1-663); settings: protein: recombinant; tags: N-terminal GST; dsDNA, one strand shown
# ELF4, sequence (Q99607 whole entry): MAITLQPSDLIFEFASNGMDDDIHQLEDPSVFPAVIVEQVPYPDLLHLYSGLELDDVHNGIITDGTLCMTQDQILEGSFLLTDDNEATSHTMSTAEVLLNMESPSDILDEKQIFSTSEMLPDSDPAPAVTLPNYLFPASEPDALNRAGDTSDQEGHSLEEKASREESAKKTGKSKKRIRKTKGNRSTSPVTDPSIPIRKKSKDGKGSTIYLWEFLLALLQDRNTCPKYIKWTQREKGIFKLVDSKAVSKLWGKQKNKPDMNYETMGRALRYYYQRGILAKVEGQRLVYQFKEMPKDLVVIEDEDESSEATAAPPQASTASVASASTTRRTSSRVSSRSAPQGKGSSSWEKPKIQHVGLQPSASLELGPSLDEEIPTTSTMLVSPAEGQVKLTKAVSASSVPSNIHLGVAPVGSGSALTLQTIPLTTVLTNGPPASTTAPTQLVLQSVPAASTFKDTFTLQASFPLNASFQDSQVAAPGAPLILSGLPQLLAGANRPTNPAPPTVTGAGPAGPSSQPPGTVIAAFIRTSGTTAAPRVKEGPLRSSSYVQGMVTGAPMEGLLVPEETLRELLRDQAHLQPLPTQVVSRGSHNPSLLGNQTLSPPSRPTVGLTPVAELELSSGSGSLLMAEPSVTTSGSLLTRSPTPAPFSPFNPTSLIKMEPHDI
# Procedure, shortened: as §1
# [15] = target: T9, ELK4 (Homo sapiens, UniProt P28324-2 1-405); settings: protein: recombinant; tags: N-terminal GST; dsDNA, one strand shown
# T9 sequence: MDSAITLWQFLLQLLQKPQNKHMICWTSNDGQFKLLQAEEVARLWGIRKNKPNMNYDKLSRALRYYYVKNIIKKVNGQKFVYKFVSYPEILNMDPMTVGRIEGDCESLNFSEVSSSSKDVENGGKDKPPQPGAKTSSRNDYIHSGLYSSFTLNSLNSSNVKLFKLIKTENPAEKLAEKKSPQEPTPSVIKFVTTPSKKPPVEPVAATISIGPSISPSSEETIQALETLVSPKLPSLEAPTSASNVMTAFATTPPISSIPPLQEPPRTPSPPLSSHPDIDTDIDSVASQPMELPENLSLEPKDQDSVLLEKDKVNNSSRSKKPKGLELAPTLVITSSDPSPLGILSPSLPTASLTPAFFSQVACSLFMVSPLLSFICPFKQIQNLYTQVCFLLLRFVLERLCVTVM
# Procedure, shortened: as §1
# [16] = target: T10, ETV2 (Homo sapiens, UniProt O00321 1-342); settings: protein: recombinant; tags: N-terminal GST; dsDNA, one strand shown
# T10 sequence: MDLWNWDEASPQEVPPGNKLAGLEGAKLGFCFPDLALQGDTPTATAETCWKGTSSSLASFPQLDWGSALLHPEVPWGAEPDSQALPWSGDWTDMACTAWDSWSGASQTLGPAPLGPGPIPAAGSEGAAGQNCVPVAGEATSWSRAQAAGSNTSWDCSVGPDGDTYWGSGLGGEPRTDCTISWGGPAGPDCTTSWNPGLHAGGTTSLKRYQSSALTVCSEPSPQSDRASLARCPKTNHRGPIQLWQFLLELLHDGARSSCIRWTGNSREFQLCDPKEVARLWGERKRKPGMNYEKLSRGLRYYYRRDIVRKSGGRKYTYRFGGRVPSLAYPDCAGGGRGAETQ
# Procedure, shortened: as §1
# [17] = target: T11, ELF3 (Homo sapiens, UniProt P78545 1-371); settings: protein: recombinant; tags: N-terminal GST; dsDNA, one strand shown
# T11 sequence: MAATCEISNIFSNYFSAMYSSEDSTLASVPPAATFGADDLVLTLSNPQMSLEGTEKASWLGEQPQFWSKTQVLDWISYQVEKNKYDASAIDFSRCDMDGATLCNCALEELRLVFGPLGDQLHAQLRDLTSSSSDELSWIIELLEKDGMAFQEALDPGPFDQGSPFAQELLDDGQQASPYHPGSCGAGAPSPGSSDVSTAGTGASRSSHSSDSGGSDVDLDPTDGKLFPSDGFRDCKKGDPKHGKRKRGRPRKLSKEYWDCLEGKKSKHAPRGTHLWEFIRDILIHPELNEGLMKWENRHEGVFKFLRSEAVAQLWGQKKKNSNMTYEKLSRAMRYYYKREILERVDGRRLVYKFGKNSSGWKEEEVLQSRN
# Procedure, shortened: as §1
# [18] = target: CRX (Homo sapiens, UniProt O43186 1-299); settings: protein: recombinant; tags: N-terminal GST; dsDNA, one strand shown
# CRX, sequence (O43186 whole entry): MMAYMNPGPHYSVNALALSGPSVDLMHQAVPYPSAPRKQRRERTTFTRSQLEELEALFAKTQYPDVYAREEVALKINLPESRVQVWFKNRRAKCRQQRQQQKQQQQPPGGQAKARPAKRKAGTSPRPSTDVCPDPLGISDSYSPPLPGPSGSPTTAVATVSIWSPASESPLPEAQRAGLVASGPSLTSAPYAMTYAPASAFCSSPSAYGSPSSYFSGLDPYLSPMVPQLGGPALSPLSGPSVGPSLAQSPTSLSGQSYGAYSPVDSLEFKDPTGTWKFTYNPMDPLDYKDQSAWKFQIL
# Procedure, shortened: as §1
# [19] = target: ETV1 (Homo sapiens, UniProt P50549 1-477); settings: protein: recombinant; tags: N-terminal GST; dsDNA, one strand shown
# ETV1, sequence (P50549 whole entry): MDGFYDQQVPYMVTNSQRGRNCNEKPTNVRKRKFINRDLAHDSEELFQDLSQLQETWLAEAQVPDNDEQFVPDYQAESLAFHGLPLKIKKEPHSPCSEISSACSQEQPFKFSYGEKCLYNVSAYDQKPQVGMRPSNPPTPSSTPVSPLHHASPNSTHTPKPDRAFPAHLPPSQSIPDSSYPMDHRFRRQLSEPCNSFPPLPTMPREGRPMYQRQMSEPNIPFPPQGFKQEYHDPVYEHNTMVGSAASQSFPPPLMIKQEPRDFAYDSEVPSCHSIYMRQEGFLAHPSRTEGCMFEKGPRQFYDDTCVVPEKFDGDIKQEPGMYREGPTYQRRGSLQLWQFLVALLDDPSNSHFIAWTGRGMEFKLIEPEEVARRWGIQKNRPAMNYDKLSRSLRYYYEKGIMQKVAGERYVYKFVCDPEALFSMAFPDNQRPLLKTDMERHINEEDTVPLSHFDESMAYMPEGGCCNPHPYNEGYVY
# Procedure, shortened: as §1
sequence,measurement,setting,value
AATTAG,binding signal,[1],"1.18 fold enrichment (6-mer frequency, TF over GST control)"
same,binding signal,[2],"1.09 fold enrichment (6-mer frequency, TF over GST control)"
same,binding signal,[3],"1.13 fold enrichment (6-mer frequency, TF over GST control)"
same,binding signal,[4],"1.11 fold enrichment (6-mer frequency, TF over GST control)"
same,binding signal,[5],"1.12 fold enrichment (6-mer frequency, TF over GST control)"
same,binding signal,[6],"1.06 fold enrichment (6-mer frequency, TF over GST control)"
same,binding signal,[7],"1.1 fold enrichment (6-mer frequency, TF over GST control)"
same,binding signal,[8],"1.11 fold enrichment (6-mer frequency, TF over GST control)"
same,binding signal,[9],"1.09 fold enrichment (6-mer frequency, TF over GST control)"
same,binding signal,[10],"1.07 fold enrichment (6-mer frequency, TF over GST control)"
same,binding signal,[11],"1.12 fold enrichment (6-mer frequency, TF over GST control)"
same,binding signal,[12],"1.39 fold enrichment (6-mer frequency, TF over GST control)"
same,binding signal,[13],"1.08 fold enrichment (6-mer frequency, TF over GST control)"
same,binding signal,[14],"1.15 fold enrichment (6-mer frequency, TF over GST control)"
same,binding signal,[15],"1.14 fold enrichment (6-mer frequency, TF over GST control)"
same,binding signal,[16],"1.12 fold enrichment (6-mer frequency, TF over GST control)"
same,binding signal,[17],"1.13 fold enrichment (6-mer frequency, TF over GST control)"
same,binding signal,[18],"1.69 fold enrichment (6-mer frequency, TF over GST control)"
same,binding signal,[19],"1.14 fold enrichment (6-mer frequency, TF over GST control)"

# Reference: article PMC7862700, “An all-to-all approach to the identification of sequence-specific readers for epigenetic DNA modifications on cytosine”
